Measurements from PubChem BioAssay (NCATS).
Several values for one entry are separate records, joined by “and”; a condition that tells them apart may be missing. Equal entries are not always repeated. Records with an inconclusive call do not appear. Entries that show only a call come without a potency. Activity calls are given as the source filed them. Unless noted, the call rests on the fitted dose curve.

System: not listed separately
Experiment: qHTS assay for small molecule antagonists of peroxisome proliferator-activated receptor delta signaling (AID 588535; active means well fitted inhibition curve with a large enough effect in the signal ratio, with a control signal flat, not every such curve was filed as active; the % refers to the signal ratio;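 on max response: cells co-treated with a PPAR-delta agonist as stimulator during compound exposure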)
Settings: HEK293T PPARd-UAS-bla, beta-lactamase FRET ratio, 18 h; 460 nm channel
Summary of the method: (§1)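 Antagonist-mode beta-lactamase reporter (GeneBLAzer PPAR-delta-UAS-bla) in HEK293T cells, 2% charcoal/dextran FBS, 4000 cells/well. Compound titrations, 18 h at 37 C; CCF4 ratio read, IC50 and efficacy from Hill fits.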
With Cc1ccc(OP(=O)(Oc2ccc(C)cc2)Oc2ccc(C)cc2)cc1 the max response was 2.39% and -12%. Compound Oc1c(Cl)c(Cl)cc(Cl)c1Cl has a max response of -31%. With O=[N+]([O-])c1c(Cl)c(Cl)c(Cl)c(Cl)c1Cl the max response was 0.973%. For ClCC(Cl)Cl, the max response was -51.8%. In the case of C=CC(=O)OCCO, the max response is reported as -1.31%. For CC(C)[N+](=O)[O-], the max response was 7.55%. Compound Cc1cc(-c2cc(C)c(N)c(C)c2)cc(C)c1N has a max response of 7.84%. With Nc1cc(Cl)ccc1O the max response was -44.8%. Work on CCN(N=O)C(N)=O yielded a max response of -10.7%. Compound O=C(O)C(Br)CBr (stereo not drawn) has a max response of 31.3%. For Nc1c(Br)cc([N+](=O)[O-])cc1[N+](=O)[O-], the max response was 33.6%. O=[N+]([O-])c1ccccc1CCl showed a max response of -16.6%. N#CC(Br)Br showed a max response of -6.9%. For O=C(O)C(Cl)Br (stereo not drawn), the max response was 33.1%. Nc1ccc([N+](=O)[O-])cc1N showed a max response of 3.68%. For O=C(O)c1cccc(Cl)c1, the max response was 30.4%. In the case of Cc1cc(N=Nc2ccccc2C)ccc1N, the max response is reported as -21.5%. For OCCCCO, the max response was -23.5%. O=[N+]([O-])c1cc(Cl)c(Cl)c(Cl)c1 showed a max response of 30.2%. CC(C)(COCC1CO1)COCC1CO1 (stereo not drawn) gave a max response of 0.207%. For CC(C)(C)OOC(=O)c1ccccc1, the max response was -0.545%. With c1ccc(N=NNc2ccccc2)cc1 the max response was -9.27% and 22.4%. COC(C)(C)C gave a max response of -16.9%. C(CCOCC1CO1)COCC1CO1 (stereo not drawn) gave a max response of -10%. With CN(C)c1ccc(N)cc1 the max response was -7.4%. O=[N+]([O-])/C=C/c1ccccc1 gave a max response of 20.9%.

Biological target: Peroxisome proliferator-activated receptor delta (Homo sapiens) (UniProt Q03181)
Sequence (Q03181 whole entry, looked up): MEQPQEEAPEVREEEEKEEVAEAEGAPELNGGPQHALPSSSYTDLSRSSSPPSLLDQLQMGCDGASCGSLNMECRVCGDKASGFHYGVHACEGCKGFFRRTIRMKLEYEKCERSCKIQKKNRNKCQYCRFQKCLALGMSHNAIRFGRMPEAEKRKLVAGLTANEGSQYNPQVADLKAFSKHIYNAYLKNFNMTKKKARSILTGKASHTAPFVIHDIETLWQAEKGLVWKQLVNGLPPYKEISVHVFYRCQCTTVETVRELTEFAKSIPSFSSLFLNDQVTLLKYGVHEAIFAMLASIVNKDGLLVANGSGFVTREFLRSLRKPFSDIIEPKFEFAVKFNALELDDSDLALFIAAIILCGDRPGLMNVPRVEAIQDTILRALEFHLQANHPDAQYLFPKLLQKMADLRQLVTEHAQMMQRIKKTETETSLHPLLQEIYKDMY
Experiment: as above
Settings: HEK293T PPARd-UAS-bla, beta-lactamase FRET ratio, 18 h; series mostly up to 76.7 µM
Summary of the method: as §1
For Cc1ccc(OP(=O)(Oc2ccc(C)cc2)Oc2ccc(C)cc2)cc1, the outcome was “inactive”. With Oc1c(Cl)c(Cl)cc(Cl)c1Cl the outcome was “inactive”. With O=[N+]([O-])c1c(Cl)c(Cl)c(Cl)c(Cl)c1Cl the outcome was “inactive”. With ClCC(Cl)Cl the outcome was “inactive”. With C=CC(=O)OCCO the outcome was “inactive”. With CC(C)[N+](=O)[O-] the outcome was “inactive”. With Cc1cc(-c2cc(C)c(N)c(C)c2)cc(C)c1N the outcome was “inactive”. In the case of Nc1cc(Cl)ccc1O, the outcome is reported as “inactive”. With CCN(N=O)C(N)=O the outcome was “inactive”. With O=C(O)C(Br)CBr (stereo not drawn) the outcome was “inactive”. In the case of Nc1c(Br)cc([N+](=O)[O-])cc1[N+](=O)[O-], the outcome is reported as “inactive”. In the case of O=[N+]([O-])c1ccccc1CCl, the outcome is reported as “inactive”. With N#CC(Br)Br the outcome was “inactive”. In the case of O=C(O)C(Cl)Br (stereo not drawn), the outcome is reported as “inactive”. In the case of Nc1ccc([N+](=O)[O-])cc1N, the outcome is reported as “inactive”. With O=C(O)c1cccc(Cl)c1 the outcome was “inactive”. For Cc1cc(N=Nc2ccccc2C)ccc1N, the outcome was “inactive”. In the case of OCCCCO, the outcome is reported as “inactive”. For O=[N+]([O-])c1cc(Cl)c(Cl)c(Cl)c1, the outcome was “inactive”. With CC(C)(COCC1CO1)COCC1CO1 (stereo not drawn) the outcome was “inactive”. In the case of CC(C)(C)OOC(=O)c1ccccc1, the outcome is reported as “inactive”. In the case of c1ccc(N=NNc2ccccc2)cc1, the outcome is reported as “inactive”. With COC(C)(C)C the outcome was “inactive”. In the case of C(CCOCC1CO1)COCC1CO1 (stereo not drawn), the outcome is reported as “inactive”. In the case of CN(C)c1ccc(N)cc1, the outcome is reported as “inactive”. For O=[N+]([O-])/C=C/c1ccccc1, the outcome was “inactive”.

Biological target: Peroxisome proliferator-activated receptor gamma (Homo sapiens) (UniProt P37231)
Sequence (P37231 whole entry, looked up): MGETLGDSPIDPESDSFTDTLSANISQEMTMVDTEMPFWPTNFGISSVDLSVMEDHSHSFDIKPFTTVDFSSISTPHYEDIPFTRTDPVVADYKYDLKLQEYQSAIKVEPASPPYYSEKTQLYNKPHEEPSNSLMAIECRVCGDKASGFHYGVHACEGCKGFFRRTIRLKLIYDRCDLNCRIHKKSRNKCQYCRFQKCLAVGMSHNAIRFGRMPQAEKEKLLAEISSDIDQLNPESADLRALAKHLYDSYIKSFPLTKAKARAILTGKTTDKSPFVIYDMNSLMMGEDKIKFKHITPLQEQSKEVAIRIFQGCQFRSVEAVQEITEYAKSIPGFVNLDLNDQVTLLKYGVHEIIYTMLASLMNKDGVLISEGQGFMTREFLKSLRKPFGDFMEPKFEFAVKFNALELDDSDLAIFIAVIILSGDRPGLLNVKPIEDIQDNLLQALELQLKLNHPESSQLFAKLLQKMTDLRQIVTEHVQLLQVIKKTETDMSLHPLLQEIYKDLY
Experiment: qHTS assay for small molecule agonists of peroxisome proliferator-activated receptor gamma signaling (AID 588536; active means well fitted curve in the direction sought with a large enough effect in the signal ratio, with a control signal flat, not every such curve was filed as active; the % refers to the signal ratio)
Settings: HEK293 PPARg-UAS-bla, beta-lactamase ratio, 16 h, percent of rosiglitazone response, DMSO as zero; series mostly up to 76.7 µM
Summary of the method: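 Ratiometric blue/green fluorescence (405 nm excitation; 460 and 530 nm emission) from CCF4-loaded HEK293 reporter cells serves as signal. Exposure to test compounds lasts 16 h at 37 C in medium containing 1% charcoal/dextran-treated serum.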
With O=C(O)C(Br)Br the outcome was “inactive”. With Nc1ccc(Cc2ccc(N)c(Cl)c2)cc1Cl the outcome was “inactive”. In the case of CN(C)c1ccc(N(C)C)cc1, the outcome is reported as “inactive”. In the case of CN1CSC(=S)N(C)C1, the outcome is reported as “inactive”. With ClCC(Cl)Cl the outcome was “inactive”. For O=[N+]([O-])c1ccc(O)c([N+](=O)[O-])c1, the outcome was “inactive”. For CC(C)[N+](=O)[O-], the outcome was “inactive”. For Nc1cc(Cl)ccc1O, the outcome was “inactive”. For CCCCC(CC)COC(=O)c1ccc(C(=O)OCC(CC)CCCC)c(C(=O)OCC(CC)CCCC)c1 (stereo not drawn), the outcome was “inactive”. With O=[N+]([O-])c1ccccc1CCl the outcome was “inactive”. In the case of N#CC(Br)Br, the outcome is reported as “inactive”. For O=C(O)C(Cl)Br (stereo not drawn), the outcome was “inactive”. In the case of Nc1ccc([N+](=O)[O-])cc1N, the outcome is reported as “inactive”. With O=C(O)c1cccc(Cl)c1 the outcome was “inactive”. In the case of Cc1cc(N=Nc2ccccc2C)ccc1N, the outcome is reported as “inactive”. For OCCCCO, the outcome was “inactive”. With O=[N+]([O-])c1cc(Cl)c(Cl)c(Cl)c1 the outcome was “inactive”. For CC(C)(COCC1CO1)COCC1CO1 (stereo not drawn), the outcome was “inactive”. For Cc1ccc2c(c1N)C(=O)c1ccccc1C2=O, the outcome was “inactive”. In the case of COc1ccccc1N, the outcome is reported as “inactive”. For c1ccc(N=NNc2ccccc2)cc1, the outcome was “inactive”. In the case of CN(C)c1ccc(N)cc1, the outcome is reported as “inactive”. In the case of O=[N+]([O-])/C=C/c1ccccc1, the outcome is reported as “inactive”.

Biological target: Peroxisome proliferator-activated receptor gamma (Homo sapiens) (UniProt P37231)
Experiment: qHTS assay for small molecule antagonists of peroxisome proliferator-activated receptor gamma signaling (AID 588537; active means well fitted inhibition curve with a large enough effect in the signal ratio, with a control signal flat, not every such curve was filed as active; the % refers to the signal ratio; further: potency means the concentration at half of the fitted maximal effect)
Settings: HEK293 PPARg-UAS-bla, beta-lactamase ratio, antagonist mode; series mostly up to 76.8 µM
Summary of the method: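 PPARγ-UAS-bla HEK293 cells (3000/well) in 1% charcoal/dextran-stripped FBS are treated with compound, then stimulated with 50 nM rosiglitazone for 16 h at 37 °C. Read-out is CCF4 β-lactamase fluorescence after 2 h at RT. IC50 comes from Hill fits normalised to rosiglitazone and DMSO.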
With O=C(O)C(Br)Br the Potency was “inactive”. In the case of Cc1ccc(OP(=O)(Oc2ccc(C)cc2)Oc2ccc(C)cc2)cc1, the Potency is reported as “inactive”. For Nc1ccc(Cc2ccc(N)c(Cl)c2)cc1Cl, the Potency was 39.8 µM (active). With CN(C)c1ccc(N(C)C)cc1 the Potency was “inactive”. With Brc1ccc(Oc2ccc(Br)cc2Br)c(Br)c1 the Potency was “inactive”. For CN1CSC(=S)N(C)C1, the Potency was “inactive”. In the case of CC(C)Br, the Potency is reported as “inactive”. For O=[N+]([O-])c1ccc(O)c([N+](=O)[O-])c1, the Potency was “inactive”. For CCN(N=O)C(N)=O, the Potency was “inactive”. With O=[N+]([O-])c1ccccc1CCl the Potency was “inactive”. For Cc1cc(C)cc(OP(=O)(Oc2cc(C)cc(C)c2)Oc2cc(C)cc(C)c2)c1, the Potency was “inactive”. In the case of N#CC(Br)Br, the Potency is reported as “inactive”. With Nc1ccc([N+](=O)[O-])cc1N the Potency was “inactive”. With OCCCCO the Potency was “inactive”. In the case of Cc1ccc2c(c1N)C(=O)c1ccccc1C2=O, the Potency is reported as “inactive”. In the case of COc1ccccc1N, the Potency is reported as “inactive”. For CN(C)c1ccc(N)cc1, the Potency was “inactive”. For O=[N+]([O-])/C=C/c1ccccc1, the Potency was “inactive”.

Biological target: Vitamin D3 receptor (Homo sapiens) (UniProt P11473)
Sequence (P11473 whole entry, looked up): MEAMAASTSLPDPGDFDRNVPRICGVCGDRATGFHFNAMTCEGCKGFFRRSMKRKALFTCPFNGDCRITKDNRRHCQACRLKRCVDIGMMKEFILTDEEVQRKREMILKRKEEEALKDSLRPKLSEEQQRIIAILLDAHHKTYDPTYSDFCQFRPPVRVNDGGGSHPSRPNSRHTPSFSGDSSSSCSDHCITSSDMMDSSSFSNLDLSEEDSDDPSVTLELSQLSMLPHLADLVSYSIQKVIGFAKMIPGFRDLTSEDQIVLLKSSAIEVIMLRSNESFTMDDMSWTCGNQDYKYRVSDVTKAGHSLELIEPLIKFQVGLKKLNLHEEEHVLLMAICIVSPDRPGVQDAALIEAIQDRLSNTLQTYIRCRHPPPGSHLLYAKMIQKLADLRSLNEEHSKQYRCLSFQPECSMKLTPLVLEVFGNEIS
Experiment: qHTS assay for small molecule antagonists of vitamin D receptor signaling (AID 588541);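 further: receptor activated by calcitriol during compound treatment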
Settings: HEK293T VDR-UAS-bla, beta-lactamase ratio, antagonist mode; series mostly up to 76.7 µM
Summary of the method: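 VDR-UAS-bla HEK293T cells in 2% charcoal-stripped FBS were stimulated with 1-alpha,25-dihydroxyvitamin D3 (3 nM final) plus compound for 16 h at 37 C. The beta-lactamase CCF4 readout was normalized to 50 nM agonist and DMSO, and Hill fits gave IC50.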
With O=C(O)C(Br)Br the outcome was “inactive”. For Cc1ccc(OP(=O)(Oc2ccc(C)cc2)Oc2ccc(C)cc2)cc1, the outcome was “inactive”. For Brc1ccc(Oc2ccc(Br)cc2Br)c(Br)c1, the outcome was “inactive”. For O=[N+]([O-])c1c(Cl)c(Cl)c(Cl)c(Cl)c1Cl, the outcome was “inactive”. With CN1CSC(=S)N(C)C1 the outcome was “inactive”. For ClCC(Cl)Cl, the outcome was “inactive”. With C=CC(=O)OCCO the outcome was “inactive”. In the case of CC(C)Br, the outcome is reported as “inactive”. For CCCC[N+](=O)[O-], the outcome was “inactive”. For Cc1cc(-c2cc(C)c(N)c(C)c2)cc(C)c1N, the outcome was “inactive”. For CCN(N=O)C(N)=O, the outcome was “inactive”. For CCCCC(CC)COC(=O)c1ccc(C(=O)OCC(CC)CCCC)c(C(=O)OCC(CC)CCCC)c1 (stereo not drawn), the outcome was “inactive”. With Nc1c(Br)cc([N+](=O)[O-])cc1[N+](=O)[O-] the outcome was “inactive”. In the case of O=[N+]([O-])c1ccccc1CCl, the outcome is reported as “inactive”. For Cc1cc(C)cc(OP(=O)(Oc2cc(C)cc(C)c2)Oc2cc(C)cc(C)c2)c1, the outcome was “inactive”. With COP(=S)(OC)SCn1nnc2ccccc2c1=O the outcome was “inactive”. In the case of Nc1ccc([N+](=O)[O-])cc1N, the outcome is reported as “inactive”. With Cc1cc(N=Nc2ccccc2C)ccc1N the outcome was “inactive”. With OCCCCO the outcome was “inactive”. For CC(C)(COCC1CO1)COCC1CO1 (stereo not drawn), the outcome was “inactive”. For CC(C)(C)OOC(=O)c1ccccc1, the outcome was “inactive”. For c1ccc(N=NNc2ccccc2)cc1, the outcome was “inactive”. With COC(C)(C)C the outcome was “inactive”. With CN(C)c1ccc(N)cc1 the outcome was “inactive”. In the case of O=[N+]([O-])/C=C/c1ccccc1, the outcome is reported as “inactive”.
